These results are taken from paper PMC13083723 (Patterns, 2026).

Among all 5,400 compounds or so, about 190 (3.5%) showed an effect of 50% or more. The list comes from a sample in which strong results are over-represented; it also holds similar structures and randomly drawn compounds. Positions of bridges follow the written chain, without caps; N, C: chain ends. Non-standard residues stand in square brackets, D forms with d. Residues, ends and D or L forms follow the SMILES beside them. *: point of attachment. NMeF = CN[C@@H](Cc1ccccc1)C(=O)O; X1 = CCC(C)C(N)C1=NC(C(=O)*)CS1; dOrn = NCCC[C@@H](N)C(=O)O

This assay concerns Vero-E6. Briefly: primary screen, phospholipidosis by LipidTOX staining; higher = more effect of the substance. The following applies: 10 µM. Put shortly:
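Drug-induced phospholipidosis detected with HCS LipidTOX Red reagent in Vero-E6 cells. Compounds tested at 10 μM, with amiodarone (10 μM) as positive control and DMSO (0.1 v/v %) as vehicle.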
As to `C[C@@H]1[C@H](O)[C@@H](C)/C=C/C=C/C=C/C=C/C=C/C=C/C=C/[C@H](O[C@@H]2O[C@H](C)[C@@H](O)[C@H](N)[C@@H]2O)C[C@@H]2O[C@](O)(C[C@@H](O)C[C@@H](O)[C@H](O)CC[C@@H](O)C[C@@H](O)CC(=O)O[C@H]1C)C[C@H](O)[C@H]2C(=O)O`, the result_ITMP is recorded as 0.23%. With `CN(C)CC/C=C1/c2ccccc2COc2ccccc21`, the result_ITMP is recorded as 41.1%. As to `CCOc1cc2ncc(C#N)c(Nc3ccc(OCc4ccccn4)c(Cl)c3)c2cc1NC(=O)/C=C/CN(C)C`, the result_ITMP came out at 0.53%. Turning to `C[C@H](CCC(=O)[O-])[C@H]1CCC2C3C(=O)CC4CC(=O)CC[C@]4(C)C3CC(=O)[C@@]21C` (some centres unmarked), the result_ITMP is 4.65%.

As for `CC(C)(O)c1ccccc1CC[C@@H](SCC1(CC(=O)[O-])CC1)c1cccc(/C=C/c2ccc3ccc(Cl)cc3n2)c1`, the result_ITMP is given as 3.69%. In the case of `CCN(CCO)CCCOc1ccc2c(Nc3cc(CC(=O)Nc4cccc(F)c4)n[nH]3)ncnc2c1`, the result_ITMP is reported as -2.36%.

With `O=C(O)c1cc(Oc2ccc([N+](=O)[O-])cc2)cc(Oc2ccc([N+](=O)[O-])cc2)c1`, the result_ITMP is recorded as -1.17%. Take `COC1/C=C\OC2(C)Oc3c(C)c(O)c4c(O)c(cc([O-])c4c3C2=O)NC(=O)/C(C)=C\C=C/C(C)C(O)C(C)C(O)C(C)C(OC(C)=O)C1C` (centres unmarked): the result_ITMP is recorded as -0.32%. `O=C([O-])CCC(=O)OC[C@H](NC(=O)C(Cl)Cl)C(O)c1ccc([N+](=O)[O-])cc1` (some centres unmarked): the result_ITMP stood at 1.81%. The same measure for `CN(C)C/C=C/C(=O)Nc1cc2c(Nc3ccc(F)c(Cl)c3)ncnc2cc1O[C@H]1CCOC1`: 108%.

Regarding `Cc1cc(-c2ccccc2)nnc1NCCN1CCOCC1`, the result_ITMP is -1.84%. The same measure for `COc1ccccc1N1CCN(CCCCN2C(=O)CCC2=O)CC1`: 6.62%; for `Cc1ccccc1N(C)C(=O)c1ccc(S(=O)c2nccs2)c([N+](=O)[O-])c1` (centres unmarked): 70.1%; for `O=C(O)c1ccccc1-c1ccc(C(F)(F)F)cc1`: -4.47%. On to `OCCNCCCOc1cccc(Cl)c1Cl`, for which the result_ITMP was 55.4%.

Consider `CCN(CC)C(C)C(=O)c1ccccc1` (centres unmarked), for which the result_ITMP was -5.15%. `O=C(O)[C@@H](S)[C@@H](S)C(=O)O`: the result_ITMP is listed as -5.93%. `COC1CCN(C(=O)c2cc(Cc3n[nH]c(=O)c4ccccc34)ccc2F)CC1`: the result_ITMP is listed as 2.83%. The same measure for `CC(N)Cc1cccc(O)c1` (centres unmarked): -6.46%; for `CS(=O)(=O)CCNCc1nc(-c2ccc3ncnc(Nc4ccc(OCc5cccc(F)c5)c(Cl)c4)c3c2)cs1`: 2.46%; for `C[C@H](N)Cn1ccc2cc(F)c(Cl)cc21`: 50.7%. Turning to `CCOc1ccc(C(=O)OCCN(CC)CC)cc1`, the result_ITMP is 0.82%. As for `O=C([O-])c1cc(/N=N/c2ccc(O)c(C(=O)[O-])c2)ccc1O`, the result_ITMP was -2.29%. In the case of `C[C@H](N)C(=O)N[C@@]1(C(=O)O)C[C@@H](Sc2nnc[nH]2)[C@H]2[C@H](C(=O)O)[C@H]21`, the result_ITMP is given as -1.74%. Take `O=C1[C@@H]2[C@H]3CC[C@H](C3)[C@@H]2C(=O)N1CCCCN1CCN(c2ncccn2)CC1`: the result_ITMP turned out to be -0.39%. As for `COc1cc2ncnc(Nc3ccc(F)c(Cl)c3)c2cc1OCCCN1CCOCC1`, the figure is -1.05%; as for `CN(C)CCCCC(=O)Nc1ccc(NC(=S)NC(=O)c2ccc(C(C)(C)C)cc2)cc1`, 147%. In the case of `CNC(=O)CN1CCC(Oc2cc3c(Nc4cccc(Cl)c4F)ncnc3cc2OC)CC1`, the result_ITMP turned out to be 27.2%. As to `CN1C2CCC1CC(OC(c1ccc(F)cc1)c1ccc(F)cc1)C2` (centres unmarked), the result_ITMP came out at 61.5%. For the molecule `CCC[C@@H]1CC2=CC(=O)CC[C@]2(C)[C@H]2CC[C@@]3(C)[C@@H](CC[C@@]3(O)CCC(=O)[O-])[C@H]12`, the result_ITMP is recorded as -2.26%.

Turning to `O=C1OC2(c3cc(I)c([O-])c(I)c3Oc3c2cc(I)c([O-])c3I)c2c(Cl)c(Cl)c(Cl)c(Cl)c21`, the result_ITMP is -9.57%. For `COc1ccc2nc3ccc(Cl)cc3c(SCCCN)c2c1`, the result_ITMP is on record as -9.55%. With `CN(C)CC/C=C1\c2ccccc2CSc2ccccc21`, the result_ITMP is given as 43.7%. As for `CNCCC(Oc1ccc(C(F)(F)F)cc1)c1ccccc1` (centres unmarked), the figure is 54.3%; as for `COc1cc2ncnc(Nc3cccc(Cl)c3F)c2cc1OC(=O)N1CCN(C)C[C@H]1C`, 10.7%. Consider `CCCCN(CCCC)CCCOC(=O)c1ccc(N)cc1`, for which the result_ITMP is given as 4.87%. Regarding `CCC(C)C(N)C1=NC(C(=O)N[C@@H](CC(C)C)C(=O)N[C@H](CCC(=O)[O-])C(=O)N[C@H](C(=O)N[C@H]2CCCCNC(=O)[C@H](CC(N)=O)NC(=O)[C@@H](CC(=O)[O-])NC(=O)[C@@H](Cc3cnc[nH]3)NC(=O)[C@@H](Cc3ccccc3)NC(=O)[C@@H]([C@H](C)CC)NC(=O)[C@@H](CCCN)NC2=O)[C@@H](C)CC)CS1` (some centres unmarked) (X1-L[dE]IK[dOrn][dI][dF][dH][dD]N; lactam 4-C), the result_ITMP is on record as -3.81%. Regarding `CCNC(=O)CCC(N)C(=O)O` (stereo in doubt), the result_ITMP is -4.2%. Regarding `CC(=O)NCCCS(=O)(=O)[O-]`, the result_ITMP was 7.64%. Turning to `O=C(O[C@H]1CN2CCC1CC2)N1CCc2ccccc2[C@@H]1c1ccccc1`, the result_ITMP is recorded as 59.2%. The same measure for `O=C(CCn1cnc2c(O)ncnc21)Nc1ccc(C(=O)O)cc1`: -5.54%. `COc1cc(OC2CCN(C)CC2)ccc1Nc1ncc2c(n1)n(C1CCCC1)c(=O)n2C`: the result_ITMP is listed as 37.2%. Regarding `CCN(CC)CCOc1ccc(Nc2ncc3cc(-c4c(Cl)cccc4Cl)c(=O)n(C)c3n2)cc1`, the result_ITMP is listed as 24.2%. The same measure for `O=C(Nc1ccccc1)Nc1ccc(-c2ccc(C(=O)[C@@H]3CCC[C@H]3C(=O)O)cc2)cc1` [R4A_0000400_001 / SPE_K28861668]: -3.95%. Turning to `C=CC(=O)Nc1cccc(Oc2nc(Nc3ccc(N4CCN(C)CC4)cc3OC)ncc2Cl)c1`, the result_ITMP turned out to be -1.32%. Regarding `Cn1nccc1Nc1nccc(-c2ccn([C@H](CO)c3ccc(Cl)c(F)c3)c(=O)c2)n1` [R4A_0003897_001 / SPE_A20830788], the result_ITMP stood at 1.66%.

Regarding `NC(=O)C1CCCc2c1[nH]c1ccc(Cl)cc21` (centres unmarked), the result_ITMP is -0.07%. As for `N#Cc1cc(CN2CCC(Nc3ncnc4sc(Cl)cc34)CC2)ccc1F`, the result_ITMP is listed as 18.7%. Take `CN[C@@H]1Cc2cccc3nc(O)n(c23)C1`: the result_ITMP was 5.61%. For the molecule `CC(C)c1nc(N(C)S(C)(=O)=O)nc(-c2ccc(F)cc2)c1/C=C/[C@@H](O)C[C@@H](O)CC(=O)[O-]`, the result_ITMP is reported as -8.19%.

In the case of `Cn1ncc(Cl)c1-c1cc(C(=O)N[C@H](CN)Cc2ccc(F)c(F)c2)oc1Cl`, the result_ITMP was 82.6%. `Clc1ccc(Nc2nnc(Cc3ccncc3)c3ccccc23)cc1`: the result_ITMP turned out to be -1.32%.

For the molecule `CN1CCN(c2ccc(C(=O)Nc3n[nH]c4ccc(Cc5cc(F)cc(F)c5)cc34)c(NC3CCOCC3)c2)CC1`, the result_ITMP stood at 96.5%. Regarding `NC(=O)C1=CN([C@@H]2O[C@H](COP(=O)([O-])OP(=O)([O-])OC[C@H]3O[C@@H](n4cnc5c(N)ncnc54)[C@H](O)[C@@H]3O)[C@@H](O)[C@H]2O)C=CC1`, the result_ITMP is -10.8%. Turning to `CCSc1ccc2c(c1)N(CCCN1CCN(C)CC1)c1ccccc1S2`, the result_ITMP came out at 59.1%.

`C=CCn1c(=O)n([C@@H]2O[C@H](CO)[C@@H](O)[C@H]2O)c2nc(N)nc(O)c21`: the result_ITMP is listed as -1.06%.

With `CNCc1ccc(C)c(NC(=O)c2ccc(Nc3nc(-c4ccccc4)c4ccccc4n3)cc2)c1`, the result_ITMP is recorded as 67.4%. On to `COc1cc(C(=O)OCCCN2CCCN(CCCOC(=O)c3cc(OC)c(OC)c(OC)c3)CC2)cc(OC)c1OC`, for which the result_ITMP came out at 58.7%. Regarding `CC(C)c1ccc2c(c1)CC[C@H]1[C@](C)(CN)CCC[C@]21C`, the result_ITMP is 80.5%. Take `CN1CCCC(CN2c3ccccc3Sc3ccccc32)C1` (centres unmarked): the result_ITMP is given as 42.2%. With `O=C([O-])CN1CCN(CC(=O)[O-])CCN(C(CO)C(O)CO)CCN(CC(=O)[O-])CC1.[Gd+3]` (centres unmarked), the result_ITMP is on record as -1.16%. For `CSCC[C@H](NC(=O)[C@H](CC(C)C)NC(=O)[C@@H](Cc1c[nH]c2ccccc12)NC(=O)[C@H](Cc1ccccc1)N(C)C(=O)[C@@H](Cc1c[nH]c2ccccc12)NC(=O)[C@@H](N)CCCN=C(N)N)C(N)=O` (H-R[dW][NMeF][dW]LM-NH2), the result_ITMP is -1.85%.

As for `O=C(CCCN1CCC(O)(c2ccc(Cl)cc2)CC1)c1ccc(F)cc1`, the result_ITMP is listed as 3.22%. In the case of `CN/C(=N\C#N)NCCSCc1nc[nH]c1C`, the result_ITMP was -2.74%. Turning to `O=C(Nc1ccccc1)OCC(CN1CCCCC1)OC(=O)Nc1ccccc1` (centres unmarked), the result_ITMP was 54.4%. For the molecule `O=S(=O)([O-])CC(S)CS` (centres unmarked), the result_ITMP is -3.17%. As for `COc1ccccc1N1CCN(CCN2C(=O)c3ccccc3C(C)(C)C2=O)CC1`, the result_ITMP is 2.7%. As for `O=C([O-])c1ccccc1Nc1cc(Cl)ccc1C(=O)[O-]`, the result_ITMP is recorded as -3.54%. As for `O=C(O)c1ccccc1C(=O)Nc1ccc(-c2ccccc2)cc1`, the figure is -1.06%; as for `CCCCCN(C)CCC(O)(P(=O)([O-])O)P(=O)(O)O`, 3.23%. The same measure for `CN[C@@H]1[C@H](OC2[C@H](O[C@H]3[C@H](O)[C@@H](O)[C@H](NC(=N)N)[C@@H](O)[C@@H]3NC(=N)N)O[C@@H](C)[C@]2(O)C=O)O[C@@H](CO)[C@H](O)[C@H]1O` (some centres unmarked): -1.71%; for `C#Cc1cnc(O)nc1O`: -3.59%.

On to `Oc1ccnc(S)n1`, for which the result_ITMP was -2.88%.

For the molecule `CN1C[C@@H]2CN(c3ccc(-c4ccccc4)nn3)C[C@@H]2C1`, the result_ITMP is -1.43%.
